For 30 compounds, outcome and AC50 results are on record in PubChem BioAssay (EPA / NIEHS).

Several values for one entry are separate records, joined by “and”; a condition that tells them apart may be missing. Equal entries are not always repeated. Inconclusive results are not listed. More than one record can exist for a structure, and the calls need not agree. Activity calls are given as the source filed them. The calls were made as follows: active = hit-call score of the fitted dose curve at least 0.9, where 1 is the maximum; inconclusive = response in the unintended direction; inactive = score below 0.9.

One may read the AC50 as the concentration giving half of the maximal activity seen.

Test [1] deals with Estrogen receptor (Homo sapiens) (UniProt P03372). The experiment in a line: OT_ER_ERaERa_1440: Odyssey Thera (OT) 24-hour HEK293T Protein-Complementation Assay for Estrogen Receptor-alpha/-alpha Homodimer (AID 2283349).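 Also: hits raise fluorescence above DMSO for agonists and antagonists alike.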 The method in brief:
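HEK293T, stable ERα LBD (aa 310-547) homodimer PCA; 24 h compound exposure; mean fluorescence intensity (nuclear for agonists, nuclear plus cytoplasmic for antagonists) vs vehicle; positive fitting direction, DMSO baseline.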

Test [2] shares this target. Nature of the test: OT_ER_ERaERa_0480: Odyssey Thera (OT) 8-hour HEK293T Protein-Complementation Assay for Estrogen Receptor-alpha/-alpha Homodimer (AID 2283351).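 Also: rise in fluorescence from reassembled reporter fragments on ERα LBD homodimer in nucleus or whole cell.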 The method in brief: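 HEK293T cells stably expressing a PCA pair of ER alpha LBD (residues 310-547) were dosed for 8 hours. The gain in fluorescence intensity, nuclear for agonists and whole-cell for antagonists, was measured by laser scanning cytometry against DMSO vehicle.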

Test [3] addresses Estrogen receptor (Homo sapiens) + Estrogen receptor beta (Homo sapiens) (UniProt P03372+Q92731). Nature of the test: OT_ER_ERaERb_0480: Odyssey Thera (OT) 8-hour HEK293T Protein-Complementation Assay for Estrogen Receptor-alpha/-beta Heterodimer (AID 2283352). A digest of the protocol:
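Fluorescence intensity readout from a protein-fragment complementation reporter in HEK293T; ER-alpha/ER-beta LBD heterodimer. Dosing 8 h. Gain-of-signal fit relative to DMSO negative control; laser scanning cytometry of whole-well cell population.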

In test [4] the target is bovine Estrogen Receptor (ER), ESR1 (gene 407238) (UniProt P49884). Nature of the test: NVS_NR_bER: NovaScreen (NVS) Nuclear Receptor Binding Assay for bovine Estrogen Receptor (ER) (AID 2283345).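 Also: actives lower the bound radioligand count which means they displace the ER ligand.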 The method in brief:
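Cell-free radioligand binding with receptor from bovine uterine membranes, read by scintillation counting 18 h after dosing. Loss of specific binding was scored against DMSO; primary screen at 25 uM in duplicate, actives then run as concentration series.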

Test [5] addresses chimpanzee Androgen Receptor (AR), AR (gene 747460) (UniProt O97775). Nature of the test: NVS_NR_cAR: NovaScreen (NVS) Nuclear Receptor Binding Assay for chimpanzee Androgen Receptor (AR) (AID 2283346).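 Also: radioligand displacement from AR measured by scintillation counting in a cell-free assay; a loss of bound radioligand signal versus DMSO counts as binding.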 A digest of the protocol: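 Cell-free competition binding with insect-cell (Sf9/Sf21) extracted chimpanzee AR; scintillation signal from lysate at 72 h. Screened in duplicate at 25 uM, then concentration-response for actives; fitting relative to DMSO.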

Test [6] concerns the target Estrogen receptor (Homo sapiens) (UniProt P03372). Nature of the test: NVS_NR_hER: NovaScreen (NVS) Nuclear Receptor Binding Assay for human Estrogen Receptor (ER) (AID 2283348). The method in brief:
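Cell-free MCF7-derived ER preparation, specific radioligand displaced by test compound, read by scintillation counting 18 h post-dosing. Duplicate single-point 25 uM screen, then concentration-response confirmation; DMSO baseline.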

The target in test [7] is human Peripheral-type Benzodiazepine Receptor (PBR), TSPO (gene 706) (UniProt P30536). The experiment in a line: NVS_MP_hPBR: NovaScreen (NVS) Membrane Protein Assay for human Peripheral-type Benzodiazepine Receptor (PBR) (AID 2283331).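 Also: hits reduce radioligand binding relative to DMSO baseline.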 The method in brief: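 Cell-free binding to human colonic membrane preparations measured by filter-based scintillation counting after 1 h. Compounds first run at 25 uM in duplicate, then concentration series for actives; signal loss against DMSO baseline.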

Test [8] in a line: NVS_IC_rCaBTZCHL: NovaScreen (NVS) Ion Channel Assay for Calcium Channel, Type L, Benzothiazepine Site (CaBTZCHL) (AID 2283337). A digest of the protocol: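 Rat cortical membrane preparation incubated 1.5 h with compound and benzothiazepine-site radioligand; loss of filter-bound counts versus DMSO marks displacement. Initial duplicate testing at 25 uM, actives followed up in concentration series.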

For test [9], the target named is human Androgen Receptor (AR), AR (gene 367) (UniProt P10275). The experiment in a line: NVS_NR_hAR: NovaScreen (NVS) Nuclear Receptor Binding Assay for human Androgen Receptor (AR) (AID 2283332). The method in brief: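 Radioligand competitive binding, scintillation read-out, in cell-free extract from LnCAP, measured 20 h after dosing. Screened first in duplicate at 25 uM, then concentration series for actives; activity fitted against DMSO.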

In test [10] the target is rat Peripheral-type Benzodiazepine Receptor (PBR), Tspo (gene 24230) (UniProt P16257). Nature of the test: NVS_MP_rPBR: NovaScreen (NVS) Membrane Protein Assay for rat Peripheral-type Benzodiazepine Receptor (PBR) (AID 2283335). The method in brief:
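Competitive displacement of specific radioligand from rat kidney membrane PBR, read by filtration and scintillation after 1 h. Compounds first tested at 25 uM in duplicate, then in concentration series; signal loss relative to DMSO.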

Sequence of bovine Estrogen Receptor (ER), ESR1 (gene 407238) (P49884 whole entry, looked up): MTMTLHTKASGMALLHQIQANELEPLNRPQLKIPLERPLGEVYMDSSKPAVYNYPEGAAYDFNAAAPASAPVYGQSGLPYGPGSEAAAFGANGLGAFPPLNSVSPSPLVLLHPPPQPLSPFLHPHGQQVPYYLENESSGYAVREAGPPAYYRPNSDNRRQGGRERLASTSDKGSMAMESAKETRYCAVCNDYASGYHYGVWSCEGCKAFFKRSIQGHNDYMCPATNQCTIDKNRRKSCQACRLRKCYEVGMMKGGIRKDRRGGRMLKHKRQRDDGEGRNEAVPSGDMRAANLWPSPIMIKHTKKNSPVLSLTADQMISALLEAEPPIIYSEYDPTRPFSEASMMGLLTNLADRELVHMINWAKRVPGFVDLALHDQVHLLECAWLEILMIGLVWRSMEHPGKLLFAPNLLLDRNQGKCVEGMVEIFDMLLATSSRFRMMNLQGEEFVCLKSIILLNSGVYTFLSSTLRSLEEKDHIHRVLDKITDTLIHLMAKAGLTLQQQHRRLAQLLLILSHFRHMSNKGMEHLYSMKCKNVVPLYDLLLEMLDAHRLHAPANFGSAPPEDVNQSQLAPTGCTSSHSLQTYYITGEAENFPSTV
Sequence of human Peripheral-type Benzodiazepine Receptor (PBR), TSPO (gene 706) (P30536 whole entry, looked up): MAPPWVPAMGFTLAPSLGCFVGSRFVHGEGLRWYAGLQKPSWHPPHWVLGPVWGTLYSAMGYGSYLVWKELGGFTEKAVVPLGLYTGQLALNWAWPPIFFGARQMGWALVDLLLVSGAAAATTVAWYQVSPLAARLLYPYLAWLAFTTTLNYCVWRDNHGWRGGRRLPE
Sequence of Estrogen receptor (Homo sapiens) + Estrogen receptor beta (Homo sapiens) (P03372 whole entry, looked up, the tested form may be a part): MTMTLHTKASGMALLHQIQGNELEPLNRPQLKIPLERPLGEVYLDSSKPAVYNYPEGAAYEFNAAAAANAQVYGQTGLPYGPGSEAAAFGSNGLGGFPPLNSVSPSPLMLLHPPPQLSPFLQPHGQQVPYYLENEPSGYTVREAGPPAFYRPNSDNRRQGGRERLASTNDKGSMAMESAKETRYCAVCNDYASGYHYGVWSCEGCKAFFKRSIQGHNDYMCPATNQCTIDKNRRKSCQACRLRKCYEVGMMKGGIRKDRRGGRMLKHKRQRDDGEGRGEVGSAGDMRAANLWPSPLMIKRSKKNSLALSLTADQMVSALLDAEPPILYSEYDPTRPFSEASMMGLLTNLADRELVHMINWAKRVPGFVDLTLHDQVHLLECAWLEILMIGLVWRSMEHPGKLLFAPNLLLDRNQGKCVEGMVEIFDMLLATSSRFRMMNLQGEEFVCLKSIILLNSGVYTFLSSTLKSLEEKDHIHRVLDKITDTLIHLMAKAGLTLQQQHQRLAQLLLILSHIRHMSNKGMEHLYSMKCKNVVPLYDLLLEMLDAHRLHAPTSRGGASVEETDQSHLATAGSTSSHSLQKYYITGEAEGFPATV
Sequence of Estrogen receptor (Homo sapiens) + Estrogen receptor beta (Homo sapiens) (Q92731 whole entry, looked up, the tested form may be a part): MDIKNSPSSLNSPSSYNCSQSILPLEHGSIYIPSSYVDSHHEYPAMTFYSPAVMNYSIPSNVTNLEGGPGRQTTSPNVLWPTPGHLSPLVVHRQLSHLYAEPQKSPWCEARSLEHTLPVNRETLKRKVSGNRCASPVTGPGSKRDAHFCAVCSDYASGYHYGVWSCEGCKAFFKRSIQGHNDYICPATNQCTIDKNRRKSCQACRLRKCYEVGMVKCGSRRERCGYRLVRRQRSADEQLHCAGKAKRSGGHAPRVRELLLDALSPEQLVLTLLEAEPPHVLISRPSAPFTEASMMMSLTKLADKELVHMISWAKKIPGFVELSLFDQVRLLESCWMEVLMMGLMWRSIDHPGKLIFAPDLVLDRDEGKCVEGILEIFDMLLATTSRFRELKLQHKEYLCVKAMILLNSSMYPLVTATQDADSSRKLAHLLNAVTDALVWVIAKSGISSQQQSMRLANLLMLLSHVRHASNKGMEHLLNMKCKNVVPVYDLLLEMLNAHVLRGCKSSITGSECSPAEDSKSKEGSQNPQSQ
Sequence of Estrogen receptor (Homo sapiens) (P03372 whole entry, looked up, the tested form may be a part): as the sequence (P03372 whole entry, looked up, the tested form may be a part) above
Sequence of chimpanzee Androgen Receptor (AR), AR (gene 747460) (O97775 whole entry, looked up): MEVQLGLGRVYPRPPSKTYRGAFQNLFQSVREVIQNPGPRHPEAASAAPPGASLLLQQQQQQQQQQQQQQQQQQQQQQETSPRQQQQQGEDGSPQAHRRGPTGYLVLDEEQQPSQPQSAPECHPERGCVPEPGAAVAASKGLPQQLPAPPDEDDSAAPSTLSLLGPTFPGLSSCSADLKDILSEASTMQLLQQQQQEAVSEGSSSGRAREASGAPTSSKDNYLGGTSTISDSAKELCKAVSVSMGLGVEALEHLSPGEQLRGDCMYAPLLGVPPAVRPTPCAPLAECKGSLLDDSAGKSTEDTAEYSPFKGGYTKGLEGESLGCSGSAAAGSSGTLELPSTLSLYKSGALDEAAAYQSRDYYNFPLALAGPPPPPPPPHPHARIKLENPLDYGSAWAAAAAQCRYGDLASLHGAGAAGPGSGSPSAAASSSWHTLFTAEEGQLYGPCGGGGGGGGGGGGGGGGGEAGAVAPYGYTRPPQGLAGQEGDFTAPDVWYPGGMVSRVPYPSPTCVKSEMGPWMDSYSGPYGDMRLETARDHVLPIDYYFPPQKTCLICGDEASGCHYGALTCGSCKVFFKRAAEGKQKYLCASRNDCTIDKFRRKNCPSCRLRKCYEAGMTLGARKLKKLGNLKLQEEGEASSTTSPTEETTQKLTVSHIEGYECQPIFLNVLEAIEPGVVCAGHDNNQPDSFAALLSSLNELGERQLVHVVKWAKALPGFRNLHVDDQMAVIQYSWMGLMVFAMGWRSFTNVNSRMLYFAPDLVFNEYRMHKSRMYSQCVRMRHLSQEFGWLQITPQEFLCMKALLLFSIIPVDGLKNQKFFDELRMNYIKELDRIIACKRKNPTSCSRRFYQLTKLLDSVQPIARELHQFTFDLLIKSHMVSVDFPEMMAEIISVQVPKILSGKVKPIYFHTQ
Sequence of rat Peripheral-type Benzodiazepine Receptor (PBR), Tspo (gene 24230) (P16257 whole entry, looked up): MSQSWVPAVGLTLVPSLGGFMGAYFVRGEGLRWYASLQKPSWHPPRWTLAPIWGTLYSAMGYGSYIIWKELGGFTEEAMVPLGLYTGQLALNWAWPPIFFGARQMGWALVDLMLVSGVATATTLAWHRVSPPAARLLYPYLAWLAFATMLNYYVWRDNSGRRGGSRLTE
Sequence of human Androgen Receptor (AR), AR (gene 367) (P10275 whole entry, looked up): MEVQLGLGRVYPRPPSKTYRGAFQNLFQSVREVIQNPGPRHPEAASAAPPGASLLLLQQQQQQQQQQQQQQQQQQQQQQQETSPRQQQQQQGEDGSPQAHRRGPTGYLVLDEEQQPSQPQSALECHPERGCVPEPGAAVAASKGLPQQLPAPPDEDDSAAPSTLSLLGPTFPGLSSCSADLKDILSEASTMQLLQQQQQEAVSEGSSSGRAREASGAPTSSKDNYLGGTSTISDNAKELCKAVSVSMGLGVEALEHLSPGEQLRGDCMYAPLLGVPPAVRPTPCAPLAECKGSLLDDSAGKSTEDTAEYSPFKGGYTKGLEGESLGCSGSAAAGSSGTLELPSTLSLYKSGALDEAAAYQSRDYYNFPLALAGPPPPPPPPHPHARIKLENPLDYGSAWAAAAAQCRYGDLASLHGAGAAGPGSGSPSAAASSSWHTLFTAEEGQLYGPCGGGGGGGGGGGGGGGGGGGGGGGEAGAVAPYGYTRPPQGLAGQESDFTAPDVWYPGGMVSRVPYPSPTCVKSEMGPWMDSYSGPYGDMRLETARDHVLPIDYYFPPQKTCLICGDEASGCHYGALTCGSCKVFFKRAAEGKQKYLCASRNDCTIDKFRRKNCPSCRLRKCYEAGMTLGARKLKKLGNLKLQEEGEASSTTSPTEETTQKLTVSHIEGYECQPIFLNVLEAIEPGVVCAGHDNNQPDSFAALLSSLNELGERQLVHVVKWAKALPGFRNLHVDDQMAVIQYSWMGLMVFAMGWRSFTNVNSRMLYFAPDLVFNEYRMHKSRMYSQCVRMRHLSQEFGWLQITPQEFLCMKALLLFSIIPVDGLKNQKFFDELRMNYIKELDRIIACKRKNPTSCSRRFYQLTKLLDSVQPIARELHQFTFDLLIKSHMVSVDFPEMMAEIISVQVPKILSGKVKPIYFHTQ

For `CCCCCCOC(=O)c1ccccc1`, the outcome in test [1], in test [2] and in test [3] was inactive.
On to `c1ccc(B(c2ccccc2)c2ccccc2)cc1`, for which the compound was classed as inactive in test [4]. Further, the AC50 in test [5] is 17.5 µM (active); in [6] it was 13.9 µM (active); in test [1], 78.5 µM (active); in [2], 55.7 µM (active).
In the case of `CCCCCCC(C)OC(=O)CCCCC(=O)OC(C)CCCCCC` (configuration not stated), the AC50 in [7] is 10.2 µM (active). Moreover, the call in test [5], in [1], in test [2] and in test [3] was inactive.
Take `Nc1ccc([N+](=O)[O-])cc1O`: the call in test [4] and in [6] was inactive.
Take `CCCCC(CC)COP(=O)(O)OCC(CC)CCCC` (configuration not stated): the compound was classed as inactive in test [6], in test [1] and in test [2].
`Oc1ccc(Nc2ccccc2)cc1`: in test [8], the result was inactive. Moreover, the AC50 in test [4] was 25 µM (active); in test [6] it was 8.86 µM (active).
Consider `CC(=O)Nc1ccc(N=Nc2cc(C)ccc2O)cc1`, for which the values for the AC50 in test [7] and in [9] were 2.21 µM (active) and 31.4 µM (active), respectively. For the same compound, the compound was called inactive in [5].
With `CC(Cc1ccc(O)c(O)c1)C(C)Cc1ccc(O)c(O)c1` (configuration not stated), the AC50 in [10] is 6.77 µM (active); in test [4], 11.1 µM (active); in [6] it was 0.705 µM (active); in test [1], 11.9 µM (active); in test [2], 11.9 µM (active); in [3], 2.42 µM (active).
`OC[C@@H](O)[C@@H](O)[C@H](O)[C@@H](O)CO`: the compound was called inactive in test [1] and in test [2].
With `CCN(Cc1cccc(S(=O)(=O)O)c1)c1ccc(C(=C2C=CC(=[N+](CC)Cc3cccc(S(=O)(=O)O)c3)C=C2)c2ccc(O)cc2S(=O)(=O)[O-])cc1`, in test [5], the AC50 was 13.2 µM (active). Also, the result in [1], in test [2] and in test [3] was inactive.
With `C(=C(c1ccccc1)c1ccccc1)c1ccccc1`, the outcome in [4] and in [6] was inactive. Further, the AC50 was 43.1 µM (active) in test [1], 5.6 µM (active) in test [2] and 9.47 µM (active) in [3].
As to `CC/C=C\CCOC(C)=O`, the result in test [1], in [2] and in test [3] was inactive.
For `CCN(CC)c1ccc2c(C)cc(=O)oc2c1`, the values for the half-maximal activity concentration (AC50) in [7], in test [10] and in test [5] were 4.66 µM (active), 3.32 µM (active) and 5 µM (active), respectively. In addition, in test [4], the call was inactive.
Turning to `Cc1cc(C)cc(O)c1`, the call in [6], in test [1], in [2] and in test [3] was inactive.
Consider `Cc1ccc(S(=O)(=O)NCl)cc1`, for which the compound was classed as inactive in [1] and in [2].
On to `CN(C)Cc1ccccc1O`, for which the outcome in [6], in [1], in [2] and in [3] was inactive.
With `O=S(=O)(O)c1ccc2ccccc2c1`, the compound was classed as inactive in test [1] and in test [2].
As for `CC(C)OC(=O)c1ccccc1C(=O)OC(C)C`, the figures for the AC50 in [7], in test [10] and in test [2] were 11.5 µM (active), 9.08 µM (active) and 62.8 µM (active), respectively. Moreover, the compound was called inactive in test [1].
Turning to `C1COCCN1`, the compound was called inactive in [1], in [2] and in test [3].
For the compound `Nc1ccc(Oc2cccc(Oc3ccc(N)cc3)c2)cc1`, the AC50 in [10] is 13.3 µM (active).
Turning to `O=C(OCCOCCOCCOC(=O)c1ccccc1)c1ccccc1`, the AC50 in test [7] is 9.76 µM (active). The result in test [1], in test [2] and in test [3] was inactive.
For `CCCCCCOC(=O)c1ccccc1O`, the call in test [1] and in test [2] was inactive. Besides, the AC50 in test [3] is 60.2 µM (active).
Take `CC(CCl)OP(=O)(OC(C)CCl)OC(C)CCl` (configuration not stated): the AC50 in test [7] is 23.8 µM (active); in test [10], 4.23 µM (active) and 14.6 µM (active). Moreover, the call in test [1], in test [2] and in test [3] was inactive.
On to `C#C[C@]1(O)CC[C@H]2[C@@H]3CCc4cc(OC)ccc4[C@H]3CC[C@@]21C`, for which the concentration at half-maximal activity (AC50) was 0.0305 µM (active) in test [4]; 3.99 µM (active) in test [5]; 0.00229 µM (active) in test [6]; 17.1 µM (active) in test [1]; 9.95 µM (active) in test [2]. Besides, the call in test [6] was inactive.
For the compound `COC(=O)C1CCC(C(=O)OC)CC1` (configuration not stated), the result in [1], in test [2] and in [3] was inactive.
`CCCCOc1ccc(N)cc1`: the call in test [1], in [2] and in test [3] was inactive.
With `CNC(=S)NC`, the compound was classed as inactive in [1] and in test [2].
Regarding `CCCCCCCCCCCCCCCC[N+](C)(C)Cc1ccccc1`, the AC50 in test [7] was 41.3 µM (active); in test [10], 9.82 µM (active). Further, the result in [4] and in [6] was inactive.
`[Co]`: the compound was called inactive in [1], in test [2] and in [3].
As to `CCCCOCCOCCOC(=O)CCCCC(=O)OCCOCCOCCCC`, in test [7], the compound was classed as inactive.
